Compound activity (PubChem)
IL-1B inflam inh – inhibitors of inflammasome signaling (IL-1 beta secretion); THP-1 LPS/ATP IL-1B secretion, AlphaLISA, 16 h; stronger effect = lower value; activity change, % at 57.5 µM; hit rate 4.7% among 360,000; in the data active = activity change below about -50%; inconclusive = mostly about -30% to -49%
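THP-1 cells pretreated 1 hr with compounds (up to 57.5 uM final), then stimulated with LPS (250 ng/mL final) plus ATP (1.25 mM final); secreted IL-1B measured by AlphaLISA after 16 hr, decreased signal indicating inhibition.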
DT40 TDP1 CPT – growth inhibition of DT40 Tdp1-/-;hTDP1 cells with camptothecin (screen for TDP1 inhibitors). AID 686979. chicken DT40 Tdp1-/-;hTDP1 cells + 20 nM CPT, ATP luminescence, 48 h. hit rate 12% among 420,000. Potency, µM (titrated, usually from 46.2 µM), for inactives: at the top dose activity change, negative = growth inhibition, usual class: inhibitors; note: potency is the fitted concentration of half-maximal effect; nearly all actives have a fitted effect of over 55% in size
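Cell growth measured by CellTiter-Glo luminescence after a minimum 48 h, 37 C compound exposure with 20 nM CPT in Tdp1-knockout DT40 cells stably expressing hTDP1, seeded 400/well; qHTS titration format.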
HT1080 IDH1KD tx – kills HT-1080 cells with IDH1 knockdown. HT-1080 IDH1 knockdown viability, ATP luminescence, 48 h. Potency, µM (doses to about 46.1 µM), without a hit: top-dose activity, negative = toxicity, actives largely listed as cytotoxic. hit rate 2% among 360,000;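 note: potency is the fitted concentration of half-maximal effect; 0% = DMSO wells and -100% = cell-free medium wells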
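Assay cells: HT-1080 with IDH1 knockdown, 750 per well, RPMI/5% FBS. Exposure: 48 h at 37 °C following 2 h pre-incubation. Read: CellTiter-Glo luminescence; fitted concentration-response, curve class assigned.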
HT1080-NT tox – kills 2HG-producing HT-1080-NT fibrosarcoma cells | AID 686970 | HT-1080-NT fibrosarcoma viability, CellTiter-Glo ATP luminescence, 48 h | hit rate 1.6% among 360,000 | Potency, µM (top dose mostly 46.1 µM), inactives show at the highest dose activity, negative = less viability, most hits filed as cytotoxic;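 note: NT is the 2HG producing partner of a matched IDH1 knockdown line; potency is the fitted concentration of half-maximal effect; 0% = DMSO-treated cells and -100% = media-only wells without cells; nearly all actives have a fitted effect of over 55% in size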
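Read-out is CellTiter-Glo luminescence after 10 minutes at room temperature, following 48 hours' compound treatment of HT-1080-NT cells (750 cells/well, RPMI, 5% FBS, 37 degrees C).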
TDP1 cell noCPT – qHTS for Inhibitors of human tyrosyl-DNA phosphodiesterase 1 (TDP1): qHTS in cells in absence of CPT | DT40 Tdp1-/- hTDP1 cells, no CPT, ATP luminescence, 48 h | Potency, µM (doses to about 46.2 µM), without a hit: at the highest dose activity change, negative = growth inhibition, hits mostly inhibitors | hit rate 15% among 420,000 | AID 686978, 2013; note: potency is the fitted concentration of half-maximal effect; nearly all actives have a fitted effect of over 55% in size
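A cellular qHTS used chicken DT40 cells lacking endogenous Tdp1 but carrying stably transfected human TDP1. Compounds were applied without camptothecin, and cell growth kinetics were judged by ATP-dependent luminescence after ≥48 hr.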
Numbers without * were called inactive; ? = inconclusive; / = no result shown; ! = not confirmed by another sample. Hits are enriched below; roughly 19% of the tested compounds scored in any of these assays. Unless noted, calls come from the whole dose curve; as a rule, active = well fitted curve in the direction sought with a large enough effect; inconclusive = small, poorly fitted or top-dose-only effect, or another doubt; inactive = no such curve, though single readings can be large; an effect the other way counts as inactive or inconclusive. Unless noted, % is set by controls: 0 for no effect and ±100 for the full control effect.

SMILES	IL-1B inflam inh	DT40 TDP1 CPT	HT1080 IDH1KD tx	HT1080-NT tox	TDP1 cell noCPT
CC(=O)N(CC(O)CO)c1c(I)c(C(=O)NCCO)c(I)c(C(=O)NCC(O)CO)c1I (stereo not given)	/	-7%	/	/	4%
Cc1cccc(-c2ccc3[nH]c4c(c3c2)CCN2C[C@@H]([C@H](C)O)[C@@H](N(C)C(=O)NC3CCCCC3)C[C@@H]42)c1	-15	13µM*	?	?	?
CCc1ccc(NC(=O)N(Cc2ccco2)C(C)c2cccs2)cc1 (stereo not given)	?	?	-4%	1%	?
COc1ccc(CCn2c(=N)c(C(=O)NC3CCCC3)cc3c(=O)n4cccc(C)c4nc32)cc1	5	1.5µM*	-7%	-4%	1.8µM*
COCCNC(=O)CN(c1cc(C(F)(F)F)ccc1Cl)S(C)(=O)=O	0	-7%	22%	4%	-1%
CCOC(=O)c1ccc(NS(=O)(=O)c2ccc(Br)s2)cc1	/	-17%	/	/	-28%
Cc1cccc(NC(=O)CSc2n[nH]c(-c3ccncc3)n2)c1C	36	12µM*	5%	3%	-29%
COc1ccccc1OC(C)C(=O)Nc1c(C(=O)c2ccc(Cl)cc2)oc2ccccc12 (stereo not given)	/	-4%	/	/	0%
Cc1ccc(NC(=O)C2CCCN(S(=O)(=O)c3c(C)n[nH]c3C)C2)c(C)c1 (stereo not given)	/	6%	/	/	-21%
CNC(=O)C1C(=S)NC(N)=C(C#N)C1c1ccccc1 (stereo not given)	?	26µM*	?	?	6.5µM*
CC1(C)Cc2cccc(OCC(=O)NCCOc3ccccc3)c2O1	8	?	-2%	-2%	?
Cc1cccc2c1NC(=O)C2(c1ccc(O)cc1)c1ccc(O)cc1	?	-4%	0.0082µM*	0.0082µM*	-6%
Cc1ccc2[nH]cc(CCNC(=O)c3cccs3)c2c1	-75*	0%	-3%	-5%	?
CC(C)NCC(O)COc1ccc(Br)cc1 (stereo not given)	-2	3%	-6%	-3%	-18%
O=C(/C=C/c1cc([N+](=O)[O-])ccc1OC(F)F)Nc1cccc([N+](=O)[O-])c1	-14	1%	-1%	2%	2%
O=C1NC(c2ccc(O)cc2)Nc2ccccc21 (stereo not given)	21	?	?	?	?
O=C(NCC1(c2ccccc2)CCCC1)C(=O)NCC1(c2ccccc2)CCCC1	0	-1%	7%	12%	-30%
CC(Oc1cc(Cl)ccc1Cl)C(=O)N/N=C\c1ccnn1C (stereo not given)	0	-29%	11%	7%	?
CCc1nc2ccc(C(=O)NCc3ccccc3OC)cn2c1N(CC)CCOC	-11	16µM*	22%	12%	16µM*
CCN(CC)CCCNc1nc(-n2nc(C)cc2C)nc2sc3c(c12)CC(C)(C)OC3	-57*	?	?	?	?
CC(C)CN(C(=O)CN(C)C(=O)Cc1c(F)cccc1Cl)c1c(N)n(CC(C)C)c(=O)[nH]c1=O	?	-5%	-8%	0%	0%
CC(C)N1CCC1(C)C(=O)Nc1ccc(-n2cccc2)cc1 (stereo not given)	-19	15µM*	4%	4%	?
CC1CCN(CCCOc2ccc(Br)cc2Cl)CC1	-60*	-12%	-29%	-18%	-26%
CCOC(=O)c1ccccc1NC1c2ccccc2C(=O)N1c1cc(C)ccn1 (stereo not given)	2	23µM*	-9%	4%	?
COc1ccc(CC(N)c2csc(NC(=O)NCCc3ccc(OC)c(OC)c3)n2)cc1 (stereo not given)	?	18µM*	?	?	?
SMILES	IL-1B inflam inh	DT40 TDP1 CPT	HT1080 IDH1KD tx	HT1080-NT tox	TDP1 cell noCPT
CCn1ncc(C2=NOC(C(=O)Nc3cccc(O)c3)C2)c1C (stereo not given)	0	-19%	11%	2%	-16%
Cc1ccccc1NC(=O)c1ccc(F)c(S(=O)(=O)N2CCc3ccccc3C2)c1	/	-4%	/	/	?
C/C(=N\Nc1ccc([N+](=O)[O-])cc1)c1ccc(-n2nncc2C)cc1	?	?	?	-18%	21µM*
O=C(CSc1nnnn1-c1ccccc1)N1CCCc2ccccc21	-55*	-1%	1%	-1%	-16%
Cc1cccc(N2CCN(C(=O)c3ccc4nc[nH]c4c3)CC2)c1C	-18	12%	-14%	-13%	?
CCNc1nc2nonc2nc1NCC	18	5%	1%	1%	-15%
CCC1CN(C(=O)N2CCC(C(=O)NCCc3ccc(OC)cc3OC)CC2)c2ccccc2O1 (stereo not given)	?	26µM*	-9%	10%	?
C=CCn1c(SCC(=O)NC(=O)c2cccc([N+](=O)[O-])c2)nnc1-c1ccccc1	-7	-10%	-4%	0%	-9%
CCCCCCC[C@@H](C/C=C/CCC(=O)N(C)C/C(=C/Cl)C/C(=C\C(=O)N1CC(OC)=CC1=O)OC)OC	106	2.3µM*	9.2µM*	5.8µM*	1.8µM*
Cc1cccc(-c2noc(CN(C3CCCCC3)S(=O)(=O)c3ccc(F)cc3)n2)c1	/	21µM*	/	/	15µM*
CCC(=O)N(CCc1ccc(S(N)(=O)=O)cc1)C1CC(=O)N(c2ccc(OC)cc2)C1=O (stereo not given)	5	-3%	22%	15%	-8%
CN(CC(=O)Nc1ccccc1Cl)CC(=O)N(C)c1c(N)n(Cc2ccccc2)c(=O)[nH]c1=O	-5	-4%	-4%	0%	-18%
CCOc1cccc2sc(N(CCN(C)C)C(=O)c3ccc4ccccc4c3)nc12	-101*	?	-7%	2%	?
Cc1cc(NC2CCCCC2)nc(N2CCOCC2)n1	-20	-16%	-4%	-2%	-9%
C#CCCCCCCCCCCCc1ccco1	/	6%	/	/	?
CCOC(=O)c1nc(S(C)(=O)=O)ncc1Cl	-98*	4.1µM*	6.3µM*	8.9µM*	3.7µM*
O=C(NCCc1ccc(Cl)cc1)C(=O)NCC(c1ccco1)S(=O)(=O)c1cccs1 (stereo not given)	/	18µM*	/	/	?
CCOc1ccc(/C=C/c2nc(C#N)c(Nc3ccc(OCC)cc3)o2)cc1	/	23µM*	/	/	23µM*
O=C(CCn1c(=O)[nH]c2ccccc2c1=O)N1CC=C(c2ccccc2)CC1	3	-25%	10%	18%	?
O=C1C(C2=C(O)c3ccccc3C2=O)=Nc2ccccc21	-93*	10µM*	?	-27%	15µM*
Clc1ccccc1Nc1nc(-c2cccnc2)cs1	-87*	-1%	-21%	-24%	?
